Unmarked numbers belong to inactive results. Calls come from the whole dose curve; as a rule, active = well fitted curve in the direction sought with a large enough effect; inconclusive = small, poorly fitted or top-dose-only effect, or another doubt; inactive = no such curve, though single readings can be large; an effect the other way counts as inactive or inconclusive. Inconclusive results are not listed.
Target: Protein phosphatase 1D (Homo sapiens) (UniProt O15297)
Sequence (O15297 whole entry, looked up): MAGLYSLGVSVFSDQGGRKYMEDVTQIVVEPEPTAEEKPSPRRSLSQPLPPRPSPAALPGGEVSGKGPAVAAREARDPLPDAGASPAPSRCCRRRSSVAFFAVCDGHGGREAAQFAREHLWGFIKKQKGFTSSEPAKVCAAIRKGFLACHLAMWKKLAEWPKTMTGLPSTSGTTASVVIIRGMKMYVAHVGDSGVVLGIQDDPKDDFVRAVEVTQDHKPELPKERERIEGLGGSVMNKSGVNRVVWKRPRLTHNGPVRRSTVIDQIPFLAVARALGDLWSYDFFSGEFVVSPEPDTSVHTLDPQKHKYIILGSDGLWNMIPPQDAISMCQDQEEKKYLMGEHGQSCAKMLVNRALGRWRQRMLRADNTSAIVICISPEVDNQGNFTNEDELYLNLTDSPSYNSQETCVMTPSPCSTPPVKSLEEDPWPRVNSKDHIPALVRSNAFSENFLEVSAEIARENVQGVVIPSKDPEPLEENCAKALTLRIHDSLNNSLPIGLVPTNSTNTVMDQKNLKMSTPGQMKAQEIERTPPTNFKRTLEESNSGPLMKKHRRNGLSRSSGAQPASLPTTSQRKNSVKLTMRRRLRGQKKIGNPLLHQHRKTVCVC
Assay: RapidFire Mass Spectrometry qHTS Assay for Modulators of WT P53-Induced Phosphatase 1 (WIP1) (AID 1347424);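 note: amount of dephosphorylated VEPPL-S-QETFS peptide product formed by WIP1; plate controls were DMSO wells for no effect and GSK830371 inhibitor control at 10 µM for full effect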
Conditions: WIP1 dephosphorylation of phosphopeptide, RapidFire MS; series mostly up to 63 µM; activity change, negative = inhibition: at the top concentration
How it was run: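 WIP1 (10 nM final) was preincubated 1 h at room temperature with compounds in Tris-HCl pH 7.5, 30 mM MgCl2, TCEP, EGTA, BSA; 2 uM VEPPL-pS-QETFS phosphopeptide was added for 5 min, quenched with formic acid, and dephosphorylated product quantified by RapidFire MS.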
For `CC(=O)Nc1c(I)cc(I)c(C(=O)O)c1I`, the “activity change, negative = inhibition” value was -8.08%.
In the case of `CCCCCCCCCCCCCCCCCC(=O)OCC(O)CO` (centres undefined), the “activity change, negative = inhibition” value is reported as 29.9%.
In the case of `C[C@@H]1CN(CCCn2c3ccccc3c3ccccc32)C[C@H](C)N1`, the “activity change, negative = inhibition” value is reported as 18.7%.
In the case of `Cc1onc(-c2c(Cl)cccc2Cl)c1C(=O)N[C@@H]1C(=O)N2[C@@H]1SC(C)(C)[C@@H]2C(=O)O`, the “activity change, negative = inhibition” value is reported as -25.2%.
For `CCCCC(CC)CN=C(N)NC(N)=NCCCCCCN=C(N)NC(N)=NCC(CC)CCCC` (centres undefined), the “activity change, negative = inhibition” value was 44.7%.
For `CN(C)CC/C=C1/c2ccccc2COc2ccc(CC(=O)O)cc21`, the “activity change, negative = inhibition” value was 6.13%.
With `O=C(Nc1ccc(Oc2ccc(Cl)cc2)c(Cl)c1)c1cc(I)cc(I)c1O` the “activity change, negative = inhibition” value was -60.3%.
For `CN1[C@@H]2CC[C@H]1CC(OC(=O)c1c[nH]c3ccccc13)C2` (some centres undefined), the “activity change, negative = inhibition” value was 9.05%.

Target: Protein phosphatase 1D (Homo sapiens) (UniProt O15297)
Assay: Rhodamine-PBP qHTS Assay for Modulators of WT P53-Induced Phosphatase 1 (WIP1) (AID 1347425); note: % of control where 0% means no effect
Conditions: recombinant WIP1, Rhodamine-PBP phosphate fluorescence, real-time; series mostly up to 57.5 µM; activity change, negative = inhibition: at the top concentration
How it was run: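 Steps: enzyme with Rh-PBP sensor and compounds, room-temperature incubation of 1 hr, baseline read, addition of VEPPL-pS-QETFS (10 uM final), kinetic fluorescence reads at 525/598 nm. Activity equals final minus baseline signal.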
In the case of `Cc1c(C(N)=O)cc([N+](=O)[O-])cc1[N+](=O)[O-]`, the “activity change, negative = inhibition” value is reported as -14.4%.
With `CCC(=O)c1c(O)cc(O)cc1O` the “activity change, negative = inhibition” value was -4.94%.
For `CN(C)/N=N/c1nc[nH]c1C(N)=O`, the “activity change, negative = inhibition” value was -6.57%.

Tested on: not listed separately
Assay: Validation qHTS assay for inhibitors of Activation Induced Cytidine Deaminase (AID): UDG Counterscreen signal (AID 1347427); note: 0% is about no effect
Conditions: biochemical UDG counterscreen, fluorescence signal; series mostly up to 115 µM; activity, negative = inhibition: at the top concentration
How it was run: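 Counterscreen read of UDG activity (2 U/mL, 4/3x) in the FRET deamination format with AID (1 uM, 4/3x), DJC20/DJC23 substrates (250 nM, 4x), 4 h at room temperature. NaOH stop, fluorescence at 560 ex/665 em.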
For `CC(=O)O[C@H]1C[C@@H]2CC[C@@H]3[C@H](CC[C@@]4(C)[C@H]3C[C@H]([N+]3(C)CCCCC3)[C@@H]4OC(C)=O)[C@@]2(C)C[C@@H]1[N+]1(C)CCCCC1`, the “activity, negative = inhibition” value was 15.4%.
In the case of `CNCCC(Oc1ccccc1C)c1ccccc1` (centres undefined), the “activity, negative = inhibition” value is reported as 10.7%.
With `C1CCc2nnnn2CC1` the “activity, negative = inhibition” value was 2.75%.
In the case of `CCCC1O[C@@H]2C[C@H]3[C@@H]4CCC5=CC(=O)C=C[C@]5(C)[C@H]4[C@@H](O)C[C@]3(C)[C@]2(C(=O)CO)O1` (some centres undefined), the “activity, negative = inhibition” value is reported as 12.7%.
With `C[C@]12CC[C@@H]3c4ccc(O)cc4CC[C@H]3[C@@H]1CC[C@@H]2O` the “activity, negative = inhibition” value was 5.95%.
With `N[C@@H](Cc1cnc[nH]1)C(=O)O` the “activity, negative = inhibition” value was 8.97%.
In the case of `CC(C)COC(=O)OCN1C(=O)CN(CCN2CC(=O)N(COC(=O)OCC(C)C)C(=O)C2)CC1=O`, the “activity, negative = inhibition” value is reported as 5.7%.
For `CC[C@H](C)C(=O)O[C@H]1CCC=C2C=C[C@H](C)[C@H](CC[C@@H]3C[C@@H](O)CC(=O)O3)[C@H]21`, the “activity, negative = inhibition” value was 10.6%.
With `N[C@H](CO)C(=O)O` the “activity, negative = inhibition” value was 8.45%.
For `CNCCC=C1c2ccccc2CCc2ccccc21`, the “activity, negative = inhibition” value was 4.6%.
With `CC(C)C[C@H]1C(=O)N2CCC[C@H]2[C@]2(O)O[C@](NC(=O)[C@@H]3C=C4c5cccc6[nH]c(Br)c(c56)C[C@H]4N(C)C3)(C(C)C)C(=O)N12` the “activity, negative = inhibition” value was 7.21%.
With `CCCn1c(=O)[nH]c(=O)c2[nH]cnc21` the “activity, negative = inhibition” value was 13.1%.
With `O=C(O)c1cc2cc(Cc3cccnc3)ccc2o1` the “activity, negative = inhibition” value was 14.3%.
For `C[N+]1(CCCCC[N+]2(C)CCCC2)CCCC1`, the “activity, negative = inhibition” value was 13.4%.
For `CN1C2CCC1CC(OC(=O)c1c[nH]c3ccccc13)C2` (centres undefined), the “activity, negative = inhibition” value was 1.24%.
For `CC(CCc1ccccc1)NCC(O)c1ccc(O)c(C(N)=O)c1` (centres undefined), the “activity, negative = inhibition” value was 12%.
With `C[C@@H]1C(=O)NC2=Nc3cccc(Cl)c3CN21` the “activity, negative = inhibition” value was 11.2%.
With `COC(=O)[C@H]1[C@H]2C[C@H]3c4[nH]c5ccccc5c4CCN3C[C@H]2CC[C@@H]1O` the “activity, negative = inhibition” value was 3.11%.
With `CCC(NC(C)C)C(O)c1ccc(O)c(O)c1` (centres undefined) the “activity, negative = inhibition” value was -8.07%.
With `CC1(C)CCC(NC(=O)[C@@H](N)CCC(=O)O)CC1` the “activity, negative = inhibition” value was 14.3%.
With `O=C1CCC(c2ccc(-n3ccnc3)cc2)=NN1` the “activity, negative = inhibition” value was -2.71%.
For `Nc1cc(Cl)c(NC2=NCCN2)c(Cl)c1`, the “activity, negative = inhibition” value was 11.8%.
In the case of `COc1cc2c(cc1O)CC[C@@H]1[C@@H]2CC[C@]2(C)[C@@H](O)CC[C@@H]12`, the “activity, negative = inhibition” value is reported as 10.2%.

Reference: PubChem BioAssay (NCATS)
